Shown are actives, neighbours in structure and some others; about 2.6% of the full set was active somewhere.
MLLE-PAM2 inh = inhibitors of PABP1 MLLE–PAM2 peptide binding, primary screen, biochemical, fluorescence polarization, FITC-PAM2, GST-MLLE | actives 0.36% (n = 360,000) | inhibition, % at 20 µM | Polyadenylate-binding protein 1 (Homo sapiens), P11940; in the data active = inhibition above about 35%, passing the limit was not always enough;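 note: plate controls were DMSO wells with GST-MLLE for no effect and wells lacking GST-MLLE protein for full effect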
PHOSPHO1 inh = PubChem AID 1565; Phosphoethanolamine/phosphocholine phosphatase (Homo sapiens), Q8TCT1; recombinant PHOSPHO1, absorbance phosphatase assay; inhibition, % at 13.3 µM; actives 1.1% (n = 290,000); in the data active = inhibition above about 60%
Target sequence (Q8TCT1 whole entry, looked up): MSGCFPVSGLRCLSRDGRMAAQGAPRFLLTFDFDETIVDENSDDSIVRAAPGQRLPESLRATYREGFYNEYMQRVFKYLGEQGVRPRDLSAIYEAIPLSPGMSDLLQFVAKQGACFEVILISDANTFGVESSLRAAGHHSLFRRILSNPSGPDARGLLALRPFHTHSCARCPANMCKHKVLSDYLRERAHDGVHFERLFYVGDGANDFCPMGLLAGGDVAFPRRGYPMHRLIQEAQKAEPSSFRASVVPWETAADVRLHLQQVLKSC
PABP polyA inh = PABP poly(A) RNA binding inhibitors, primary screen, biochemical, fluorescence polarization, uHTS | calls only at 35 µM | actives 1% (n = 290,000);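 note: calls also rest on retests at 20 µM and on dose response follow-up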
ABCB6 inh 2 = ABCB6 transporter inhibitors, primary screen, K562-ABCB6 cells, flow cytometry, MLPCN library. ATP-binding cassette sub-family B member 6 (Homo sapiens), Q9NP58. K562-ABCB6 porphyrin accumulation, 1 h; active compounds read low. fluorescence ratio to DMSO, % at 10 µM. actives 0.19% (n = 360,000). AID 602162, 2011;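 active = fluorescence ratio to DMSO below 75%, the collection mean minus 3 SD; inconclusive = too few cells collected in the well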;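 note: signal is porphyrin accumulated inside mitochondria; 100% equals median channel fluorescence of DMSO control wells; lower ratio means ABCB6 inhibition with less porphyrin fluorescence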
AI-2 QS modul = Vibrio harveyi AI-2 quorum sensing modulators, primary screen, JMH597 strain, luminescence/OD600 ratio; AID 2094, 2009; activity change, % at 7.5 µM; Vibrio harveyi JMH597 AI-2 luminescence/OD600 ratio, 9 h; active compounds read low; strain lacks LuxN and CqsS sensors; 0 = neutral-control median; actives 0.4% (n = 300,000); in the data active = activity change below about -75%, passing the limit was not always enough; inconclusive = no clear call, values can overlap the other calls;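 note: luminescence divided by OD600 gain over 9 h not by final OD600 alone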
eIF4H FP inh = human eIF4H binding inhibitors, primary screen, translation initiation inhibitor project, biochemical, uHTS, fluorescence polarization. eIF4H fluorescence polarization binding assay. inhibition, % at 35 µM. actives 0.94% (n = 290,000). AID 2012, 2009;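 note: calls also rest on retests at 20 µM and on dose response follow-up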
Active calls of the source: *. Unless noted, the rule behind the calls is not given here.

ON=Cc1cccn1-c1ccccc1 was read as MLLE-PAM2 inh -5, PHOSPHO1 inh 19, PABP polyA inh inactive, ABCB6 inh 2 103, AI-2 QS modul 5 and eIF4H FP inh 2.
For CCn1c(SCc2nc3ccccc3[nH]2)nnc1-c1ccc(OC)cc1 the results were MLLE-PAM2 inh -17, PHOSPHO1 inh 78*, PABP polyA inh inactive, ABCB6 inh 2 101, AI-2 QS modul 18 and eIF4H FP inh -6.
COc1ccc(CCN2C(=O)CCC2(C)c2nnnn2-c2c(C)cccc2C)cc1OC (stereo not given) was read as ABCB6 inh 2 96.
Screening CC(/C=N/n1cnnc1)=C\c1ccco1 returned MLLE-PAM2 inh 2, PHOSPHO1 inh -8, PABP polyA inh active, ABCB6 inh 2 87, AI-2 QS modul 21 and eIF4H FP inh 72.
For N#Cc1c(N2CCCC(O)C2)nc(N)c2c(N)nc3c(c12)CC(=O)N3C12CC3CC(CC(C3)C1)C2 (stereo not given) the results were MLLE-PAM2 inh -42, PHOSPHO1 inh 19, PABP polyA inh active, ABCB6 inh 2 496, AI-2 QS modul 14 and eIF4H FP inh 91*.
`COC(=O)NCc1ccc(Cl)c(Cl)c1` gave MLLE-PAM2 inh -8, PHOSPHO1 inh -25, PABP polyA inh inactive, ABCB6 inh 2 98, AI-2 QS modul -9 and eIF4H FP inh 1.
Cn1c(SCC(=O)NCCN2C(=O)CSC2=O)nnc1-c1ccccc1 was read as MLLE-PAM2 inh -1, PHOSPHO1 inh -7, PABP polyA inh inactive, ABCB6 inh 2 103, AI-2 QS modul 12 and eIF4H FP inh -4.
Screening CC(C)c1ccc(NS(=O)(=O)c2ccc3c(c2)oc(=O)n3C)cc1 returned MLLE-PAM2 inh -2, PHOSPHO1 inh 28, PABP polyA inh inactive, ABCB6 inh 2 102, AI-2 QS modul -94* and eIF4H FP inh -6.
`CCc1ccc(OCC(=O)NC(NC(=S)Nc2ccccc2C)C(Cl)(Cl)Cl)cc1` (stereo not given) gave MLLE-PAM2 inh 15, PHOSPHO1 inh -24, PABP polyA inh inactive, ABCB6 inh 2 105, AI-2 QS modul 22 and eIF4H FP inh 1.
For Cc1cccc(NC(=O)c2sc3nc4c(c(-c5cccs5)c3c2N)CN(C)CC4)c1 the results were MLLE-PAM2 inh -12, PHOSPHO1 inh -21, PABP polyA inh active, ABCB6 inh 2 167, AI-2 QS modul 19 and eIF4H FP inh 110*.
Screening O=C(CCS(=O)(=O)c1ccccc1)Nc1ccc(S(=O)(=O)Nc2nccs2)cc1 returned MLLE-PAM2 inh 10 and ABCB6 inh 2 93.
Screening C=CCNC(=O)c1ccc(CN2CCC(Cc3ccccc3)CC2)cc1 returned MLLE-PAM2 inh 2, PHOSPHO1 inh 9, PABP polyA inh active, ABCB6 inh 2 99, AI-2 QS modul 13 and eIF4H FP inh 95*.
For Cc1nn(C)c(C)c1N1C(=O)c2cccc3c(N)ccc(c23)C1=O the results were MLLE-PAM2 inh inactive, PHOSPHO1 inh -3, PABP polyA inh active, ABCB6 inh 2 173 and eIF4H FP inh 129.
For O=C1COc2ccc(C(=O)CSc3nc4ccccc4c(=O)n3-c3ccc(Cl)c(Cl)c3)cc2N1 the results were MLLE-PAM2 inh -26, PHOSPHO1 inh -5, PABP polyA inh inactive, ABCB6 inh 2 96, AI-2 QS modul 41 and eIF4H FP inh -5.
`N#Cc1cc(-c2ccccc2)[nH]c1-c1nccc2ccccc12` gave MLLE-PAM2 inh -4, PHOSPHO1 inh -5, PABP polyA inh inactive, ABCB6 inh 2 93, AI-2 QS modul 37 and eIF4H FP inh -8.
For CCC(C)c1ccc(NC(=O)Nc2cnccn2)cc1 (stereo not given) the results were MLLE-PAM2 inh -19, PHOSPHO1 inh 53, PABP polyA inh inactive, ABCB6 inh 2 98, AI-2 QS modul 16 and eIF4H FP inh -6.
Screening c1cn2cc(-c3ccc4c(c3)OCO4)nc2s1 returned MLLE-PAM2 inh -3, PHOSPHO1 inh 68*, PABP polyA inh inactive, ABCB6 inh 2 102, AI-2 QS modul 12 and eIF4H FP inh -7.
Screening Cn1c(=O)[nH]c2cc(Cl)cnc21 returned MLLE-PAM2 inh 47*, PHOSPHO1 inh 13, PABP polyA inh inconclusive, ABCB6 inh 2 99, AI-2 QS modul 8 and eIF4H FP inh inconclusive.
`COCCNC(=O)C1(C)CCCN(C(=O)c2ccccc2F)C1` (stereo not given) gave MLLE-PAM2 inh 14 and ABCB6 inh 2 100.
`O=C(CSc1nnc(SCc2ccccc2)s1)N/N=C/C=C/c1ccco1` gave MLLE-PAM2 inh -102, PHOSPHO1 inh 13, PABP polyA inh inactive, ABCB6 inh 2 103, AI-2 QS modul 12 and eIF4H FP inh 94*.
COc1cc(NC(=S)Nc2ccc(N(C)C(C)=O)cc2)cc(OC)c1 was read as MLLE-PAM2 inh 36*, PHOSPHO1 inh -30, PABP polyA inh inactive, ABCB6 inh 2 106, AI-2 QS modul 16 and eIF4H FP inh 1.
Screening Cc1ccc(Cc2c(C(C)(C)C)nc3cc(C)c(Br)c(C)n23)cc1 returned MLLE-PAM2 inh 0 and ABCB6 inh 2 104.
For COCCCN1C(=O)C(CC(=O)NC2CCCCC2)CC(C(=O)N2CCCCCC2)=C1C (stereo not given) the results were ABCB6 inh 2 103.
For CCc1cc(C(=O)N2CCOCC2)c(NC2=NS(=O)(=O)c3ccccc32)s1 the results were MLLE-PAM2 inh -19, PHOSPHO1 inh 84*, PABP polyA inh inactive, ABCB6 inh 2 107, AI-2 QS modul 21 and eIF4H FP inh 34.
For CCCCS(=O)(=O)/C=C\C=C/S(=O)(=O)CCCC the results were MLLE-PAM2 inh 18, PHOSPHO1 inh 7, PABP polyA inh inactive, ABCB6 inh 2 69*, AI-2 QS modul inconclusive and eIF4H FP inh -6.
For CCOC(=O)/C(C#N)=C/c1ccc(N2CCN(C)CC2)cc1 the results were MLLE-PAM2 inh -26, PHOSPHO1 inh 4, PABP polyA inh inactive, ABCB6 inh 2 91, AI-2 QS modul 9 and eIF4H FP inh active.
CCc1nc2ccc(C(=O)NCCCn3ccnc3)cn2c1N(C)Cc1ccc(Cl)cc1 was read as MLLE-PAM2 inh 15 and ABCB6 inh 2 97.
Screening N#Cc1cc2c([nH]c1=S)CCCCCC2 returned MLLE-PAM2 inh 38*, PHOSPHO1 inh 93*, PABP polyA inh inactive, ABCB6 inh 2 97, AI-2 QS modul 21 and eIF4H FP inh -5.

Assay outcomes (PubChem BioAssay)
